Experimental data from PubChem BioAssay (NCI).
The panel holds about 79,000 compounds, 15% with a hit somewhere; the sample as a whole holds those more often. Unmarked numbers belong to inactive results. No stated cut-off is given here; in the data, active means growth inhibition above about 70%; inactive means the rest.

assay: NCI Yeast Anticancer Drug Screen. Data for the cln2 rad14 strain (AID 165);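 further: 0% = growth equal to vehicle treated cultures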; settings: S. cerevisiae cln2 rad14 strain, at 50.0 µM, stronger effect = higher value
Summary of the method: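 Strain: cln2 rad14 yeast, altered in cell cycle control and DNA damage repair. Read-out: growth inhibition vs vehicle.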

SMILES	growth inhibition
O=[N+]([O-])c1cccc(/C=C/C=C/c2ccc(Cl)c(Cl)c2)c1	3.65%
COC1/C=C\OC2(C)Oc3c(C)c(O)c4c(O)c(c5[nH]cnc5c4c3C2=O)NC(=O)/C(C)=C\C=C\C(C)C(O)C(C)C(O)C(C)C(OC(C)=O)C1C (stereo not given)	28.2%
COc1cc(/C=C/C=C2\CC(C)C/C(=C\C=C\c3ccc(O)c(OC)c3)C2=O)ccc1O (stereo not given)	18.2%
Cc1cccc(C)c1NC(=O)CCC(=O)NC(N)=NC#N	9.7%
CCCc1nc2ccccc2c(=O)n1/N=C/c1ccc(Cl)cc1	5.7%
C=CCN(CC=C)C(=O)C(=C)C	2.6%
O=C(Cc1nc(-c2ccccc2)cc(=O)n1-c1ccccc1Cl)c1ccncc1	21.2%
COc1ccc(/C=N/NC(=O)CCCCCCCCC(=O)N/N=C/c2ccc(OC)c(OC)c2)cc1OC	-50.2%
CCC(CC)=C(c1ccc(C)cc1)c1ccc(C)cc1	-52.8%
CN(C)/C=C/c1ccnc2c1C(=O)c1ccccc1C2=O	67.8%
CCN1C(=O)c2ccccc2C1=O	-16.9%
CN(C(=O)c1ccccc1)C1CCCC(=O)CC1 (stereo not given)	9.95%
COc1ccc(C(CCOS(=O)(=O)c2ccc(Br)cc2)(c2ccc(OC)cc2)c2ccc(OC)cc2)cc1	-23.6%
O=C(O)c1cc(C(=O)Nc2cccc3ccccc23)c(C(=O)O)cc1C(=O)Nc1cccc2ccccc12	-5.4%
C(=NCCSSCCN=Cc1ccccc1)c1ccccc1	10.1%
